In paper PMC5540273 (PLoS ONE, 2017):

What was measured:
Conditions in all cases: concentration: 1 μM, replicates: in singlicate; n = 1
MAP4K4 = test system: MAP4K4
MAP4K5 = test system: MAP4K5
MAPKAPK2 = test system: MAPKAPK2
MAPKAPK5 = test system: MAPKAPK5
MARK1 = test system: MARK1
MARK2 = test system: MARK2
MARK3 = test system: MARK3
MARK4 = test system: MARK4
MAST1 = test system: MAST1
MEK1 = test system: T1, MEK1
T1 construct: gene MAP2K1
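Further: KINOMEscan kinase panel screen.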

SMILES | %Inh (MAP4K4) [%] | %Inh (MAP4K5) [%] | %Inh (MAPKAPK2) [%] | %Inh (MAPKAPK5) [%] | %Inh (MARK1) [%] | %Inh (MARK2) [%] | %Inh (MARK3) [%] | %Inh (MARK4) [%] | %Inh (MAST1) [%] | %Inh (MEK1) [%]
Cl.Oc1ccc(-c2nc(-c3ccccc3)[nH]c2-c2ccncc2)cc1 [SB-428218] | 0 | 0 | 13 | 0 | 0 | 0 | 0 | 0 | 0 | 0
Cc1ccc(-c2cc(-c3c[nH]nc3-c3ccccn3)ccn2)cc1 [GW684088] | 58 | 0 | 0 | 0 | 0 | 14 | 0 | 4 | 64 | 9
COc1ccc(C2=C(Nc3cccc(C(=O)O)c3)C(=O)NC2=O)cc1 [SB-390765] | 0 | 0 | 0 | 20 | 3 | 8 | 0 | 0 | 30 | 13
Cn1cncc1-c1ccc2ncnc(Nc3ccc(OCc4ccccc4)cc3)c2c1 [GW320571] | 25 | 21 | 21 | 0 | 0 | 0 | 0 | 2 | 0 | 11
Cc1cccc(-c2cc(Nc3ccncc3)c3ccccc3n2)n1 [GSK223675] | 0 | 0 | 13 | 0 | 0 | 0 | 0 | 0 | 0 | 0
Cc1cc(-c2ccc3c(c2)CC[C@@H](N[C@@H](C)c2ccccc2)C3)cnc1N.Cl [GW412617] | 17 | 41 | 13 | 0 | 4 | 10 | 32 | 14 | 0 | 0
NC(=O)c1nnc2ccccc2c1N | 12 | 11 | 0 | 0 | 12 | 0 | 0 | 19 | 1 | 40
C[C@@H]1CCCCN1c1cc(-c2ccc3c(N)n[nH]c3c2)nc(N)n1 [GSK2258759] | 0 | 0 | 4 | 0 | 0 | 0 | 0 | 0 | 0 | 27
CCn1c(-c2cccnc2O)nc2cnccc21 [SB-736715] | 0 | 0 | 16 | 0 | 0 | 15 | 0 | 0 | 13 | 0
Cc1cccc(-c2nc(Nc3ccncc3)c3ccccc3n2)n1 [GW855857] | 0 | 0 | 0 | 0 | 0 | 0 | 32 | 25 | 50 | 0
Cc1c(O)cccc1Nc1ccnc2ccc(C(F)(F)F)cc12.Cl [GW466413] | 0 | 0 | 8 | 0 | 0 | 0 | 0 | 2 | 0 | 0
CC(=O)Nc1nc2cnc(Nc3cc(NC(=O)c4cccc(CCC#N)c4)ccc3C)nc2s1 | 0 | 0 | 11 | 3 | 14 | 0 | 0 | 12 | 0 | 0
O=c1cc(N2CCOCC2)nc2n(Cc3cccc(Cl)c3Cl)ccn12 [GSK2286295] | 4 | 0 | 5 | 0 | 0 | 0 | 0 | 0 | 0 | 0
Clc1cc(Cl)cc(Nc2ccnc(Nc3cc(Cl)cc(Cl)c3)n2)c1 [GSK175726] | 0 | 0 | 0 | 0 | 0 | 16 | 0 | 0 | 0 | 0
COc1ccc(CNC(=O)NC2CCN(c3ccnc(Nc4cc(OC)c(OC)c(OC)c4)n3)C2)cc1 (centres unmarked) [GSK1379748] | 0 | 0 | 0 | 0 | 0 | 0 | 0 | 0 | 13 | 0
Cc1cc(NCC(c2ccccc2)c2ccccc2)nc(NCc2ccc(C(F)(F)F)cc2)n1 [GW497681] | 0 | 0 | 0 | 0 | 0 | 0 | 0 | 0 | 0 | 0

SMILES | %Inh (MAP4K4) [%] | %Inh (MAP4K5) [%] | %Inh (MAPKAPK2) [%] | %Inh (MAPKAPK5) [%] | %Inh (MARK1) [%] | %Inh (MARK2) [%] | %Inh (MARK3) [%] | %Inh (MARK4) [%] | %Inh (MAST1) [%] | %Inh (MEK1) [%]
Fc1cc(Cl)ccc1Nc1ccnc2cc(-c3ccc(CN4CCCCC4)o3)ccc12 [GW560116] | 0 | 0 | 0 | 0 | 0 | 0 | 0 | 0 | 43 | 4
Cc1ccccc1-n1cnc2c(N)ncnc21 [SKF-97510] | 0 | 0 | 0 | 0 | 0 | 0 | 0 | 0 | 12 | 0
O=C(O)COc1ncnc2cc(-c3ccc4[nH]ncc4c3)sc12 | 0 | 6 | 0 | 9 | 8 | 20 | 0 | 14 | 0 | 5
Cc1cccc(-c2nc(C)cc(Nc3ccncc3)n2)n1 [GSK257997] | 2 | 0 | 20 | 0 | 0 | 0 | 4 | 0 | 0 | 0
O=C(Nc1n[nH]c2nc(-c3nccs3)c(Br)cc12)C1CCCC1 [SB-742609] | 2 | 4 | 22 | 0 | 0 | 0 | 0 | 0 | 0 | 0
Fc1cc(Cl)ccc1Nc1ccnc2cc(I)ccc12 [GW551191] | 28 | 0 | 19 | 0 | 0 | 0 | 11 | 0 | 0 | 0
COc1cccc(NC(=O)NC2CCN(c3ccnc(Nc4ccc(F)cc4)n3)C2)c1 (centres unmarked) [GSK1379721] | 83 | 96.7 | 0 | 0 | 0 | 0 | 9 | 0 | 17 | 31
Cc1cccc(-c2nc(Nc3ccc4[nH]ncc4c3)c3ccccc3n2)n1 [GW857175] | 0 | 0 | 0 | 28 | 16 | 0 | 0 | 0 | 1 | 25
Fc1cccc(COc2nnc(-c3ccc4c(c3)CCO4)o2)c1 | 0 | 0 | 0 | 11 | 14 | 24 | 0 | 24 | 21 | 5
CCCc1ccc(S(=O)(=O)NC2CCN(c3ccnc(Nc4ccc(F)cc4)n3)C2)cc1 (centres unmarked) [GSK1379715] | 0 | 0 | 15 | 0 | 0 | 0 | 0 | 0 | 48 | 0
COc1ccccc1CNC(=O)c1cc(C(=O)c2ccccc2C)c[nH]1 [GSK364507] | 6 | 0 | 26 | 0 | 89 | 0 | 0 | 50 | 0 | 0
COc1ccc(Nc2nccc(-c3cccc(NC(=O)c4cc5cc(F)ccc5[nH]4)c3)n2)cc1 [GSK1229782] | 22 | 7 | 0 | 0 | 9 | 19 | 0 | 21 | 20 | 0
O=C(Nc1n[nH]c2nc(-c3nccs3)c(Br)cc12)C1CC1 [SB-742251] | 4 | 1 | 0 | 0 | 0 | 0 | 0 | 0 | 20 | 0
COc1ccccc1-c1ccc2c(NC(=O)C3CC3)n[nH]c2n1 [SB-711239] | 25 | 26 | 27 | 2 | 0 | 0 | 0 | 0 | 26 | 0
Cc1cccc(-c2nc(Nc3cccc(C(N)=O)c3)c3ccccc3n2)n1 [GW876019] | 0 | 0 | 0 | 0 | 0 | 0 | 45 | 0 | 11 | 97.2
COc1ccc2nc(-c3cccc(C)n3)nc(Nc3ccncc3)c2c1 [GSK204919] | 0 | 0 | 17 | 0 | 0 | 0 | 0 | 0 | 0 | 0
